Shown are actives, neighbours in structure and some others; about 5.7% of the full set was active somewhere.
IL1B secr inh = blocks inflammasome-driven IL-1 beta release. activity change, % at 57.5 µM. AID 743279. THP-1 LPS/ATP IL-1B secretion, AlphaLISA, 16 h; hits give low values. actives 4.7% (n = 360,000); in the data active = activity change below about -50%; inconclusive = mostly about -30% to -49%; note: % is set by controls: 0 for no effect and ±100 for the full control effect
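THP-1 cells pretreated 1 hr with compounds (up to 57.5 uM final), then stimulated with LPS (250 ng/mL final) plus ATP (1.25 mM final); secreted IL-1B measured by AlphaLISA after 16 hr, decreased signal indicating inhibition.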
ATXN2 expr inh = reduces ATXN2 reporter expression in HEK-293 cells; HEK-293 ATXN2-luciferase reporter, luminescence, 24 h; Potency, µM (highest dose often 57 µM), inactives show at the highest dose activity change, negative = inhibition, hits mostly inhibitors; actives 0.72% (n = 360,000); AID 1745845; note: potency is the fitted concentration of half-maximal effect; % is set by controls: 0 for no effect and ±100 for the full control effect; nearly all actives have a fitted effect of over 55% in size
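ATXN2-luciferase reporter cells (luciferase flanked by upstream and downstream ATXN2 gene portions) were treated 24 h at 37 °C with compounds at up to 57 uM. SteadyGlo luminescence gave expression; GF-AFC fluorescence gave viability.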
HepG2 viability = HepG2 cytotoxicity, counter-screen for TGF-b inhibitors | HepG2 CAGA-GFP viability, ATP luminescence, 18 h | Potency, µM (series often up to 46.1 µM), for inactives: at the highest dose activity change, negative = cytotoxicity, most hits filed as cytotoxic | actives 0.76% (n = 410,000); note: potency is the fitted concentration of half-maximal effect
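CellTiter-Glo luminescence gave cytotoxicity after 18 hours at 37 degrees C. The cells were HepG2 CAGA-GFP in 1% FBS DMEM, stimulated with 500 pg/mL TGF-beta after compound addition. %Activity was normalised to no-cell wells (complete cell-killing) and DMSO (no toxicity), and curves were fitted and classified.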
ATXN viability = cell viability loss in ATXN counter-screen | actives 0.49% (n = 400,000) | S2 cells (HEK-293 line with an ATXN2-luciferase reporter) viability, CellTiter-Fluor protease fluorescence, 24 h | AID 651635 | Potency, µM (titrated, usually from 56.7 µM), actives largely listed as cytotoxic; note: potency is the fitted concentration of half-maximal effect; nearly all actives have a fitted effect of over 40% in size
TGFb SMAD3 inh = blocks TGF-b signaling; HepG2 CAGA-GFP TGF-b/SMAD3 reporter, GFP fluorescence, 18 h; TGF-beta stimulated, 500 pg/mL final; Potency, µM (doses to about 46.1 µM), inactives show at the top dose activity, negative = inhibition, most hits filed as inhibitors; actives 1.2% (n = 410,000); note: potency is the fitted concentration of half-maximal effect; % is set by controls: 0 for no effect and ±100 for the full control effect; nearly all actives have a fitted effect of over 65% in size
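HEPG2 CAGA-GFP reporter cells (1000/well, DMEM with 1% FBS) received compounds, then recombinant TGF-beta at 500 pg/mL final for 18 hours at 37 degrees C. Per-cell GFP summed per well was normalised to unstimulated and stimulated DMSO controls before curve fitting.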
Active calls of the source: *; i = inactive; ? = inconclusive; / = no result shown. Unless noted, calls come from the whole dose curve; as a rule, active = well fitted curve in the direction sought with a large enough effect; inconclusive = small, poorly fitted or top-dose-only effect, or another doubt; inactive = no such curve, though single readings can be large; an effect the other way counts as inactive or inconclusive.

SMILES	IL1B secr inh	ATXN2 expr inh	HepG2 viability	ATXN viability	TGFb SMAD3 inh
OC1(c2ccc(F)cc2)CSC(=Nc2cccnc2)N1Cc1ccco1 (stereo not drawn)	-5.3	-27.1%	-2.7%	i	-2.3%
CC1Cc2ccccc2N1C(=O)Cn1c(=O)oc2cc(S(=O)(=O)NC3CCCC3)ccc21 (stereo not drawn)	-52.4*	-8.1%	-15.3%	i	-19.1%
C/C(=C\C(=O)c1ccc(Cl)cc1)Nc1ccc(Br)cc1	-50.3*	25.3%	-5.7%	?	2.9%
O=C(CCN1C(=O)/C(=C\c2ccccc2)SC1=S)NNC(=O)c1ccncc1	-13.2	/	-47.6%	i	-6.4%
CCN(CC)c1ccc(CN(C(=O)Cc2coc3ccc(C)cc23)C2CCS(=O)(=O)C2)cc1 (stereo not drawn)	/	-13.8%	-27.0%	?	?
CC(C)(C)c1ccccc1NC(=O)Nc1nc(C(N)Cc2ccc(F)cc2)cs1 (stereo not drawn)	-53.3*	-9.2%	-107.1%	i	?
COc1ccc(CCNC(=O)c2cc3c(=O)[nH]c4ccc(C)cc4c3s2)cc1OC	/	-7.1%	-23.2%	i	-25.8%
CS(=O)(=O)c1ccc(S(=O)CC(=O)OCc2ccccc2)c([N+](=O)[O-])c1 (stereo not drawn)	-163.5*	?	7.08µM*	/	4.47µM*
COC(=O)c1ccccc1S(=O)(=O)N1CCn2cccc2C1C (stereo not drawn)	-78.3*	4.0%	19.9%	i	-3.8%
O=C(O)CSCC(=O)NCc1c(Cl)cccc1Oc1ccccc1	26.1	5.8%	-4.8%	/	15.0%
N#Cc1ccc(Oc2ccc3c(c2)COB3O)cc1	/	-23.2%	/	/	/
COc1ccc(NC(=O)CN2C(=O)NC3(CCCC3)C2=O)c(OC)c1	-21.6	-7.5%	-5.1%	i	-11.5%
Cc1ccc(-n2ncc(C(=O)NCCCN3CCc4ccccc4C3)c2C2CCN(C(=O)OC(C)(C)C)CC2)cc1C	/	/	15.8µM*	/	?
COc1ccc(CCNC(=O)C(C)n2nc(C)c3c(C)n(-c4ccc(C)cc4)nc3c2=O)c(OC)c1 (stereo not drawn)	-50.4*	?	-24.1%	?	?
CCc1ccc(NC(=S)N(Cc2cccnc2)Cc2ccco2)cc1	-66.6*	-22.1%	-27.3%	i	-0.3%
CCOC(=O)C1=C(CS(=O)(=O)c2c(C)cc(C)cc2C)NC(=O)NC1c1cccc(OC)c1 (stereo not drawn)	/	-8.9%	-14.3%	i	-5.7%
Fc1ccccc1C1c2cccn2CCN1C(=S)Nc1ccc(Br)cc1 (stereo not drawn)	-85.7*	?	-5.4%	i	22.4µM*
COC(=O)N1CCN(c2ccc(Cl)c(Cl)c2)CC1	-7.0	-2.5%	-27.4%	i	-4.4%
C=CC(=O)N1c2ccccc2Sc2ccc(NC(=O)OCC)cc21	-111.7*	?	-22.4%	?	15.8µM*
COc1ccc(C2=Nn3c(nnc3-c3ccccc3OC)SC2)cc1OC1CCOC1 (stereo not drawn)	/	-13.9%	-18.0%	?	2.82µM*
CN(C)CCCN(C(=O)c1sc2ccccc2c1Cl)c1nc2ccc(F)cc2s1	-81.4*	54.8%	-47.3%	i	-0.8%
Cc1ccc(-c2cc(C(=O)N3N=C(C(F)F)CC3(O)C(F)F)c3ccccc3n2)cc1C (stereo not drawn)	-71.3*	?	20µM*	17.8µM*	?
Cc1sc2ncnc(NCC(O)c3ccccc3)c2c1C (stereo not drawn)	-26.4	-23.4%	-11.0%	i	-31.9%
Cc1ccccc1NC(=O)Nc1nnc(N2CCCCCC2)s1	/	1.7%	3.7%	i	-0.6%
COc1ccc(S(=O)(=O)N2CCN(C(=O)c3c(C)nn(-c4ccccc4)c3Cl)CC2)cc1	-10.6	-14.5%	-29.8%	i	-1.8%
SMILES	IL1B secr inh	ATXN2 expr inh	HepG2 viability	ATXN viability	TGFb SMAD3 inh
CCCCCCCCNCCS(=O)(=O)NCc1ccccc1	-52.5*	?	15.8µM*	/	?
COc1ccc(/C=C2\C(=O)OCc3cc(OC)c(OC)cc32)cc1OC	-51.1*	31.9%	-7.4%	i	-2.7%
CC(=O)c1ccc(NC(=O)CN2C(=O)CCC2=O)cc1	-1.5	2.3%	-3.8%	i	-23.7%
Cc1ccc(C)c(Cn2c3ccccc3c3cnn(CC(=O)NC4CCC(C)CC4)c(=O)c32)c1 (stereo not drawn)	/	13.6%	-7.1%	i	5.1%
CCS(=O)(=O)c1ncc(Cl)c(C(=O)Nc2ccccc2OC)n1	-94.2*	?	-29.3%	/	3.55µM*
Cc1ccccc1NC(=O)CSc1nnc(-c2ccco2)c(-c2ccco2)n1	-30.0	7.4%	2.4%	i	-4.1%
CC(=O)c1ccc(N2C(=O)C3C(C2=O)C(C(=O)c2ccc(Cl)cc2)N2CCCC32)cc1 (stereo not drawn)	-108.9*	36.7%	-21.4%	i	8.1%
COc1cccc(NC(=O)C2CCCN(S(=O)(=O)c3ccc4[nH]c(=O)ccc4c3)C2)c1 (stereo not drawn)	/	7.2%	5.6%	i	-4.0%
CN(C)CCCN(C(=O)COc1ccccc1)c1nc2cc3c(cc2s1)OCO3	i	-14.9%	19.9%	i	3.7%
COc1cc(-c2cnc3c(NC(C)=O)cc(-c4ccc(N5CCN(C)CC5)cc4)cn23)cc(OC)c1OC	-87.1*	14.1µM*	-78.5%	/	-7.0%
COc1cccc(CN2CCC(n3cc(C(=O)N4CCCCC4)nn3)CC2)c1OC	/	/	/	i	/
Clc1ccc(OCCNCCc2ccccc2)cc1	-53.0*	/	-53.3%	i	?
Cn1c(CCN2CCCCC2)nc2cc(NS(=O)(=O)c3ccccc3)ccc21	-50.0*	3.6%	3.9%	i	?
O=C(Nc1ncc(SCCN2CCCC2)s1)[C@]1(c2ccc(S(=O)(=O)C3CC3)cc2)C[C@@H]1C1CCCCC1	/	27.3µM*	/	/	/
CCCS(=O)(=O)N1CC(=O)N(c2ccccc2F)C(C)(C(=O)NC2CCCCCC2)C1 (stereo not drawn)	/	/	-6.5%	/	-16.4%
Cn1cnc([N+](=O)[O-])c1S(=O)(=O)c1ccc(Cl)cc1	-137.9*	?	17.8µM*	?	11.2µM*
Cc1cc(C(=O)Nc2cccc(-c3nc(CNC(=O)c4ccccc4C(F)(F)F)c(C)o3)c2)c(C)o1	/	/	/	i	/
CCCCNc1c(-c2ccc(SC(C)CC)cc2)nc2cnccn12 (stereo not drawn)	-71.9*	?	-98.0%	/	?
O=C(NC1(Cc2ccccc2)CCN(Cc2ccc(-c3ccccc3)cc2)C1=O)c1ccccc1 (stereo not drawn)	-9.7	?	-24.9%	31.6µM*	?
CCCCCC(=O)N1CCN(S(=O)(=O)c2ccc3c(c2)OCCO3)CC1	9.0	-10.8%	-24.7%	i	-5.0%
O=C1c2cccc(NCCNCCO)c2C(=O)c2cccc(NCCNCCO)c21	-117.2*	4.47µM*	-12.4%	17.8µM*	?
Cc1ccc(C)c(N2CCN(c3ncccc3[N+](=O)[O-])CC2)c1	-50.9*	?	-23.7%	?	?
O=C(NCC1CCCCC1)c1cc(-c2cc(F)ccc2OCC2CCCO2)n[nH]1 (stereo not drawn)	-56.3*	?	-18.5%	?	-3.2%

Compound activity: PubChem BioAssay, National Center for Advancing Translational Sciences (NCATS)
